High-throughput results deposited in PubChem by National Center for Advancing Translational Sciences (NCATS).
DT40 TDP1 CPT – qHTS for Inhibitors of human tyrosyl-DNA phosphodiesterase 1 (TDP1): qHTS in cells in presence of CPT | chicken DT40 Tdp1-/-;hTDP1 cells + 20 nM CPT, ATP luminescence, 48 h | Potency, µM (doses to about 46.2 µM), usual class: inhibitors | hit rate 12% among 420,000 | AID 686979, 2013; note: nearly all actives have a fitted effect of over 55% in size
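Cell growth measured by CellTiter-Glo luminescence after a minimum 48 h, 37 C compound exposure with 20 nM CPT in Tdp1-knockout DT40 cells stably expressing hTDP1, seeded 400/well; qHTS titration format.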
HT1080 IDH1KD tx – qHTS for induction of synthetic lethality in tumor cells producing 2HG: qHTS for the HT-1080-IDH1KD cell line. HT-1080 IDH1 knockdown viability, ATP luminescence, 48 h. Potency, µM (top dose mostly 46.1 µM), actives largely listed as cytotoxic. hit rate 2% among 360,000. AID 686971, 2013
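Assay cells: HT-1080 with IDH1 knockdown, 750 per well, RPMI/5% FBS. Exposure: 48 h at 37 °C following 2 h pre-incubation. Read: CellTiter-Glo luminescence; fitted concentration-response, curve class assigned.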
HT1080NT lethal – qHTS for induction of synthetic lethality in tumor cells producing 2HG: qHTS for the HT-1080-NT fibrosarcoma cell line; HT-1080-NT fibrosarcoma viability, CellTiter-Glo ATP luminescence, 48 h; hit rate 1.6% among 360,000; Potency, µM (highest dose often 46.1 µM), hits mostly cytotoxic;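 note: NT is the 2HG producing partner of a matched IDH1 knockdown line; nearly all actives have a fitted effect of over 55% in size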
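Fibrosarcoma NT cells, 750 per well in 5% FBS RPMI, were exposed to compound for 48 hours. Viability: CellTiter-Glo luminescence.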
KB-V1 MDR tox – qHTS assay for MDR1-selective chemotherapeutics: Primary screen using the drug-selected MDR subline cells KB-V1. KB-V1 MDR cells viability, CellTiter-Glo, 72 h. Potency, µM (series often up to 46.1 µM), most hits filed as cytotoxic. hit rate 3.4% among 400,000. AID 1347076, 2019; note: nearly all actives have a fitted effect of over 60% in size
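Readout: CellTiter-Glo luminescence, 10 min after addition. Cells: KB-V1 MDR subline, 72 h at 37 degrees C with compound. Analysis: corrected, normalized data fitted to concentration-effect curves.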
TDP1 cell noCPT – qHTS for Inhibitors of human tyrosyl-DNA phosphodiesterase 1 (TDP1): qHTS in cells in absence of CPT; DT40 Tdp1-/- hTDP1 cells, no CPT, ATP luminescence, 48 h; Potency, µM (highest dose often 46.2 µM), hits mostly inhibitors; hit rate 15% among 420,000; AID 686978, 2013; note: nearly all actives have a fitted effect of over 55% in size
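No-CPT arm: Tdp1-/-;hTDP1 DT40 cells (400/well) plus compounds, incubated ≥48 hr at 37 °C. Readout CellTiter-Glo luminescence.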
KB-3-1 cytotox – qHTS assay for MDR1-selective chemotherapeutics: Primary screen using the parental adenocarcinoma cell KB-3-1; hit rate 1.4% among 400,000; KB-3-1 viability, CellTiter-Glo ATP luminescence, 72 h; AID 1347075, 2019; Potency, µM (titrated, usually from 46.1 µM), usual class: cytotoxic; note: nearly all actives have a fitted effect of over 60% in size
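Viability of parental KB-3-1 cells, measured by CellTiter-Glo luminescence, followed a 72 h incubation at 37 °C with pinned compounds in phenol-red-free DMEM containing 10% FBS.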
Of the large screens only hits and unclear results are named; the others gave an inactive call; ! = not confirmed by another sample. Only some compounds are listed: those with a hit (about 19% of all), similar ones and a draw of the others. Calls come from the whole dose curve; as a rule, active = well fitted curve in the direction sought with a large enough effect; inconclusive = small, poorly fitted or top-dose-only effect, or another doubt; inactive = no such curve, though single readings can be large; an effect the other way counts as inactive or inconclusive.

COC(=O)c1ccc(C23CC4(C2)[C@H](CN(CC2CCCCC2)[C@@H]4c2ccccc2)C3c2ccc(Cl)nc2)cc1 (some centres not stated)	DT40 TDP1 CPT inconclusive, TDP1 cell noCPT inconclusive
CCN(CC)S(=O)(=O)c1ccc2c(c1)c(=O)c(C(=O)NCc1ccccc1Cl)cn2C	DT40 TDP1 CPT 9.2µM, TDP1 cell noCPT 7.3µM (no result: HT1080 IDH1KD tx, HT1080NT lethal)
Cc1nn(C)c(Cl)c1CN1CCCC(C(=O)Nc2cccc(-n3cccn3)c2)C1 (configuration not stated)	DT40 TDP1 CPT 12µM, KB-V1 MDR tox inconclusive, TDP1 cell noCPT inconclusive
Cc1c(C(=O)NCc2ccc3c(c2)OCCO3)sc(=O)n1Cc1cccc(C(F)(F)F)c1	DT40 TDP1 CPT inconclusive, HT1080 IDH1KD tx inconclusive, KB-V1 MDR tox 7.3µM, TDP1 cell noCPT inconclusive, KB-3-1 cytotox inconclusive
O=C(CCNC(=O)c1ccco1)Nc1ccccc1N1CCOCC1	none
Cn1c(=O)c2[nH]c(CN3CCN(Cc4ccccc4)CC3)nc2n(C)c1=O	none
S=C(Nc1ccc(Cl)cc1)Nc1cccc2cnccc12	DT40 TDP1 CPT inconclusive, TDP1 cell noCPT 23µM
CCCC(=O)NCC(c1ccc2c(c1)OCO2)N1CCN(c2ccc(F)cc2)CC1 (configuration not stated)	DT40 TDP1 CPT inconclusive, TDP1 cell noCPT 21µM (no result: HT1080 IDH1KD tx, HT1080NT lethal)
COc1ccc(S(=O)(=O)N(CC(=O)NCc2ccccc2)c2ccc(C)cc2)cc1OC	DT40 TDP1 CPT inconclusive, TDP1 cell noCPT 6.51µM (no result: HT1080 IDH1KD tx, HT1080NT lethal)
CCc1ccc(S(=O)(=O)c2nnn3c2nc(N2CCOCC2)c2sccc23)cc1	none (no result: HT1080 IDH1KD tx, HT1080NT lethal)
COCCN1CCN(C(=O)c2cnn(-c3nccc(-c4ccccc4F)n3)c2-c2ccco2)CC1	none (no result: HT1080 IDH1KD tx, HT1080NT lethal, KB-V1 MDR tox, KB-3-1 cytotox)
C=CCc1ccc(OCC(O)CN2CCN(Cc3ccc(Cl)cc3)CC2)c(OC)c1 (configuration not stated)	DT40 TDP1 CPT inconclusive, HT1080 IDH1KD tx 21µM, HT1080NT lethal 21µM, KB-V1 MDR tox inconclusive, TDP1 cell noCPT 21µM, KB-3-1 cytotox 23µM
OC(COc1ccccc1F)CN1CCC(Cc2ccccc2)CC1 (configuration not stated)	DT40 TDP1 CPT inconclusive, TDP1 cell noCPT inconclusive
C[C@@H]1CC[C@H](Cc2ccc(-n3cccc3)cc2)N1C(=O)OC(C)(C)C	DT40 TDP1 CPT inconclusive, TDP1 cell noCPT 18µM
COc1ccc(C(C)NC(=O)CC23CC4CC(CC(C4)C2)C3)cc1 (configuration not stated)	DT40 TDP1 CPT inconclusive, TDP1 cell noCPT 16µM
CS(=O)(=O)N1N=C(c2ccco2)CC1c1ccc(Cl)cc1 (configuration not stated)	KB-V1 MDR tox 16µM
COc1ccccc1-c1nc(S(=O)(=O)c2ccccc2)c(N2CCC(C)CC2)o1	DT40 TDP1 CPT 23µM, TDP1 cell noCPT 3.7µM (no result: HT1080 IDH1KD tx, HT1080NT lethal)
CCOC(=O)c1ccccc1NC(=O)Cn1c(=O)n(Cc2nc(-c3ccccc3)no2)c(=O)c2ccccc21	none (no result: HT1080 IDH1KD tx, HT1080NT lethal)
CCN1CCN(C(=O)c2cccc(OC3CCN(S(=O)(=O)N(C)C)CC3)c2)CC1	none (no result: KB-V1 MDR tox, KB-3-1 cytotox)
C=CCN(c1ccc(F)cc1)S(=O)(=O)c1cc(C(=O)NC2CC2)ccc1Cl	DT40 TDP1 CPT 20.6µM, KB-V1 MDR tox inconclusive, TDP1 cell noCPT 20.6µM
CCC(C)N1C(=O)c2ccccc2C1C(=O)NC1CCCCCC1 (configuration not stated)	KB-V1 MDR tox 18µM, TDP1 cell noCPT inconclusive
COC(=O)c1ccc(C(=O)OC)c(NC(=O)C(C)(C)C)c1	HT1080 IDH1KD tx inconclusive
COc1ccc(-c2nc3cnc(OCc4ccccc4)nc3n(CCC#N)c2=O)cc1	none (no result: HT1080 IDH1KD tx, HT1080NT lethal, KB-V1 MDR tox, KB-3-1 cytotox)
CC1=C(C(=O)Nc2cc(C)ccc2C)C(c2cccs2)NC(=S)N1 (configuration not stated)	DT40 TDP1 CPT inconclusive, KB-V1 MDR tox inconclusive
